Bioassay records deposited in PubChem BioAssay by several laboratories.
CYP2C19 inhib: blocks human cytochrome P450 2C19; actives 21% (n = 96,000); P33261; inhibition, % at 5 µM; CYP2C19 Supersomes, luciferin-H EGE luminescence, 30 min;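 active = CYP2C19 inhibition above a set limit at 5 µM in the primary screen, cut at about 50% in these data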;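 also: plate controls were negative control wells for no effect and 2.5 mM tranylcypromine positive control for full effect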
Target sequence (P33261 whole entry, looked up): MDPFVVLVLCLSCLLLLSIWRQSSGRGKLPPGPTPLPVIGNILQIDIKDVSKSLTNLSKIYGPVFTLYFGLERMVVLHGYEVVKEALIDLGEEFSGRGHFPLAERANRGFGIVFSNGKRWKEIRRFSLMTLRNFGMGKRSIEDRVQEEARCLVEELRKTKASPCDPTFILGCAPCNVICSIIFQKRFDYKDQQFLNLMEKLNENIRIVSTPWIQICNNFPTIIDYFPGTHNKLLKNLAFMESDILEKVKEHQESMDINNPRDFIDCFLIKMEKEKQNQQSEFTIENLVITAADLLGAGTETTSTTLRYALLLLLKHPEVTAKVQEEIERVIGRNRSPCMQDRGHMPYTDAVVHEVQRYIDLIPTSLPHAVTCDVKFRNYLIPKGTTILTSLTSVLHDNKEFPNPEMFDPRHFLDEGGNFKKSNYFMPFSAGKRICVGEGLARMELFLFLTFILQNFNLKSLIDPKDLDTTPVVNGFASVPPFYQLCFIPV
CYP2C9 activ: increases human cytochrome P450 2C9 activity; activation factor at 5 µM; actives 1.4% (n = 96,000); AID 1024; recombinant CYP2C9, luciferin-H conversion, luminescence; active compounds read high; factor 1 = untreated enzyme, 0 = blocked;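 active = activation factor of 2 or more for CYP2C9 at a 5 µM dose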;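 also: 0 = sulfaphenazole-blocked wells and 1 = vehicle-only wells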
Cav32 inh: blocks human Cav3.2 T-type calcium channel; O95180; Cav3.2-expressing cells, Fluo-4 calcium fluorescence FDSS; active compounds read low; B-score at 10 µM; actives 4% (n = 100,000); AID 449739;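 active = single-dose well whose peak fluorescence ratio is a statistical outlier from its plate by either plate-standardised score or position-corrected B-score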
CYP2C19 activ: activators of human cytochrome P450 2C19; recombinant CYP2C19, luciferin-H EGE luminescence; active compounds read high; 0 = fully inhibited enzyme, 1 = untreated enzyme; AID 1025; activation factor at 5 µM; P33261; 96,000 tested, under 10 active;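 active = activation factor of at least 2 at 5 µM in the primary screen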;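 also: 0 = wells with 2.5 mM tranylcypromine and 1 = vehicle-only wells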
CYP2C9 inh: inhibitors of human CYP2C9; P11712; inhibition, % at 5 µM; actives 20% (n = 96,000); AID 777; CYP2C9 Supersomes, luciferin-H conversion, luminescence;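 active = blocking of liver enzyme CYP2C9 beyond about 50% at 5 µM, limit read from the data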
An asterisk follows results filed as active; . = not tested or not shown. Compounds with a hit are over-represented: about 27% of the library has one in this group of screens.

SMILES | CYP2C19 inhib | CYP2C9 activ | Cav32 inh | CYP2C19 activ | CYP2C9 inh
CCCCn1c(=O)c(-[n+]2ccccc2)c([O-])c2ccccc21 | -14.5 | 1.1 | 0.61 | 1.1 | -8.2
O=C(CCN1CCCC1)Nc1ccccc1 | 0.1 | 1.1 | 0.0357 | 1 | -6.1
CCOC(=O)CCc1c(C)nc(SCCCn2c(=O)[nH]c3ccccc32)c(C#N)c1C | 46.2 | 0.4 | 0.234 | 0.5 | 64.2*
COc1ccc(C(=O)O)cc1Nc1cc(C)nc2ncnn12 | -3.7 | 1 | 0.729 | 1 | -3.3
C=CCn1c(COc2cccc(C)c2)nnc1SCC(=O)NC(=O)NCc1ccco1 | 29.2 | 1.6 | -0.88 | 0.7 | -61.5
COCCOC(=O)C1=C(C)NC(=O)N(C(C)=O)C1c1ccc(Cl)cc1 (configuration not stated) | 58.1* | 0.3 | -0.222 | 0.4 | 65.5*
COc1ccc(C(C[N+](=O)[O-])c2c(-c3ccccc3)cc3ccccn23)cc1 (configuration not stated) | 75.2* | 0.3 | . | 0.2 | 74.1*
COc1cc(CC(=O)NCc2ccc3c(c2)OCO3)cc(OC)c1OC | 74.3* | 1.1 | -0.407 | 0.3 | -11.3
O=C(N/N=C/c1c(Cl)cccc1Cl)c1ccc(F)cc1 | 27.9 | 1.1 | 0.166 | 0.7 | -9.7
Cc1ccc(OCCCCn2cnc3ccccc32)c(C)c1 | 34.7 | 0.6 | -2.64 | 0.7 | 38.1
COc1ccccc1N1CCN(C(c2ccc(C)cc2)c2nnnn2C(C)C)CC1 (configuration not stated) | 74.1* | 0.3 | -4.14 | 0.3 | 74.9*
CCCn1c(=O)c2c(C(=O)OCC)cc(-c3ccco3)nc2n(CCC)c1=O | 30.5 | 0.4 | . | 0.7 | 60.9*
CCN(C(=S)Nc1ccccc1F)C1CCCCC1 | 41.7 | 0.9 | -0.518 | 0.6 | 12.8
CCOc1ccccc1N1CCN(S(=O)(=O)c2cccc3nsnc23)CC1 | 94.0* | 0.3 | -2.69 | 0.1 | 69.5*
COC(=O)c1[nH]c2cc(OC)ccc2c1NC(=O)CCN1CCN(c2cccc(C)c2C)CC1 | 4.3 | 0.7 | -0.23 | 1 | 25.9
CCC/C(O)=C1\C(=O)CC(C)(C)CC1=Nc1ccc(OC)cc1OC | 96.9* | 0.1 | -2.42 | 0 | 94.7*
NCC12CC3CC(CC(O)(C3)C1)C2 | 14.2 | 0.9 | -0.0533 | 0.9 | 5.1
Cc1ccc(/C=N/n2c(COc3ccccc3)n[nH]c2=S)s1 | 14.7 | 0.2 | -0.0451 | 0.9 | 77.2*
FC(F)(F)c1ccc(/C=N/N2CCN(Cc3cccc4ccccc34)CC2)cc1 | 0.2 | 1 | -0.139 | 1 | 3.6
CC(C)C(=O)Nc1ccc(-c2csc(-c3ccccc3)n2)cc1 | -3.6 | 1.2 | 0.515 | 1 | -21.0
Cc1ccc(-c2nc(SCC(=O)N(C)C3CCS(=O)(=O)C3)[nH]c2-c2ccc(C)cc2)cc1 (configuration not stated) | 16.0 | 0.7 | -0.363 | 0.8 | 34.0
CCN(CC)S(=O)(=O)c1ccc(-c2nnc3sc4cccc(C)c4n23)cc1 | 72.2* | 0.2 | 1.83 | 0.3 | 78.0*
O=C(Nc1ccc2c(c1)OCO2)C1CCCN(S(=O)(=O)c2cccs2)C1 (configuration not stated) | 53.3* | 0.3 | 1.84 | 0.5 | 67.5*
COc1ccc(N2C(=O)[C@@H]3[C@H](C2=O)[C@H]2c4ccccc4C=CN2[C@@H]3C(=O)Nc2ccccc2)cc1 | 15.1 | 0.4 | -3.16 | 0.8 | 62.4*
O=C(NC1CC2CCC(C1)N2Cc1ccco1)c1ccccc1 (configuration not stated) | . | . | 0.613 | . | .
SMILES | CYP2C19 inhib | CYP2C9 activ | Cav32 inh | CYP2C19 activ | CYP2C9 inh
CCN1CCN(C(=O)CN(c2ccccc2C)S(C)(=O)=O)CC1 | 5.6 | 1.1 | 0.503 | 0.9 | -7.4
Cc1ccc(NCc2nnc(SCC(=O)N(Cc3ccccc3)C(C)(C)C)o2)c(C)c1 | 32.0 | 0.6 | -4.02 | 0.7 | 43.0
O=C(O)c1ccc(-n2c(-c3ccc(Br)cc3)n[nH]c2=S)cc1 | 1.8 | 1.2 | 0.313 | 1 | -15.3
C[C@@H]1C[C@H]2[C@@H]3C[C@H](F)C4=CC(=O)C(Cl)=C[C@]4(C)[C@@]3(F)[C@@H](O)C[C@]2(C)[C@@]1(O)C(=O)CO | . | . | -0.785 | . | .
CSc1nsc(SCC(=O)Nc2ccc(Br)cn2)n1 | 73.3* | 0.7 | -4.07 | 0.3 | 25.8
Cc1nc(SCC(=O)OCc2ccccc2)c(C#N)c(-c2ccccc2)c1C(=O)Nc1ccccc1 | 19.4 | 0.4 | -2.4 | 0.8 | 59.4*
CCOC(=O)c1c(C)sc2c1N(C(=O)CN1CCOCC1)c1cc(Cl)ccc1S2 | 20.2 | 0.9 | . | 0.8 | 14.3
CC(=O)Nc1ccc(S(=O)(=O)Nc2ccc(N3CCOCC3)cc2)cc1 | 90.0* | 0.6 | 1.21 | 0.1 | 40.0
O=C(/C=C/N1CCOCC1)c1cc2ccccc2o1 | 9.0 | 0.2 | -0.177 | 0.9 | 76.8*
CCCc1cc(=O)[nH]c(SCC(=O)NC2CCCCC2)n1 | 41.8 | 0.9 | 1.31 | 0.6 | 12.4
Cc1cccc(C)c1Nc1nnc(SCC(=O)NCc2ccco2)s1 | 69.5* | 0.8 | -0.254 | 0.3 | 19.5
CC(C)c1nc(NCC2CCCO2)c(C#N)c2c1COC(C)(C)C2 (configuration not stated) | 53.7* | 0.2 | -3.46* | 0.5 | 81.7*
CCOc1ccc(C(=O)Nc2ccc3c(c2)OCO3)cc1OCC | -6.0 | 1.1 | 0.21 | 1.1 | -14.7
CC(=O)Nc1c(O)nc(SCC(=O)Nc2c(C)cccc2C)[nH]c1=O | -8.2 | 1 | 0.0236 | 1.1 | 0.0
CC1=CC(C)(C)N=C(Nc2ccc(C)cc2)S1 | 75.6* | 1 | -1.56 | 0.2 | 2.4
COCCOC(=O)c1c(C)oc2ccc(OC(=O)c3ccc4c(c3)OCO4)cc12 | -9.9 | 0.1 | -0.695 | 1.1 | 86.8*
O=C(CCN1C(=O)c2ccccc2C1=O)OCn1nnc2ccccc2c1=O | -2.6 | 1.3 | 1.48 | 1 | -26.1
COc1ccccc1OCc1ccc(C(=O)NCC2CCCO2)o1 (configuration not stated) | 28.5 | 0.8 | 0.264 | 0.7 | 20.0
CCOC(=O)c1sc2cc([N+](=O)[O-])cc(SCC(=O)OC)c2c1N | 60.1* | 0.1 | -0.293 | 0.4 | 87.3*
CCn1c(SCC(=O)N(Cc2ccccc2)C2CCS(=O)(=O)C2)nc2ccccc2c1=O (configuration not stated) | 80.7* | 0 | -0.487 | 0.2 | 95.3*
CSc1nnc(Cn2c(=O)sc3ccccc32)n1-c1ccccc1 | 53.1* | 0.6 | -0.223 | 0.5 | 35.4
CSc1ccc(C2C(C#N)=C(N)N(c3ccccc3)C3=C2C(=O)CCC3)cc1 (configuration not stated) | 74.0* | 0.1 | . | 0.3 | 90.4*
O=S(=O)(Nc1ccc(Cc2ccncc2)cc1)c1ccc(Br)s1 | 72.4* | 0 | 0.0418 | 0.3 | 100.0*
COC(=O)CN1C(=S)N(Cc2ccccc2)C(=O)C1CC(=O)Nc1ccc(Br)cc1 (configuration not stated) | 11.9 | 0.7 | -3.39 | 0.9 | 28.4
COc1ccc(CN2C(=O)c3cccnc3C2Nc2ccc(OC)c(Cl)c2)cc1 (configuration not stated) | 37.7 | 0.9 | -0.83 | 0.6 | 13.0
COc1ccc(N2C(=O)CS/C2=C\[N+](=O)[O-])cc1 | 13.1 | 0.9 | -0.0495 | 0.9 | 5.7
